According to PubChem BioAssay:
For some assays here: Measured potencies and affinities stand elsewhere. Active and inactive are the calls of the source.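 The calls were made as follows, unless noted: active = calcium signal rise above buffer-control mean plus 5 SD in both duplicates, and also a hit in the primary screen; inactive = the rest.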

How the values were obtained:
[1] = tested on: TRPC4 beta (transient receptor potential cation channel C4), mouse; assay: TRPC4 cation channel opening, retest – cell-based, Fluo4 calcium, HEK293 TRPC4beta/mu-opioid, duplicates, 10 µM, confirmation (AID 2426;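 active = fluorescence ratio normalized to control raised more than 50% in primary screen plus both repeat runs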;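 as to activation: percent rise of integrated ratio over buffer wells lacking compound which define 0%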); settings: Fluo4 calcium fluorescence, at 10 µM; stronger effect = higher value
[2] = tested on: transient receptor potential cation channel C4 beta (TRPC4), mouse; assay: TRPC4 cation channel opening, second retest – cell-based, second round, Fluo4, HEK293 TRPC4beta/mu-opioid, 1 µM, confirmation (AID 2461;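 active = primary screen active and over 50% activation in each of two duplicate runs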;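 as to activation: 0% = wells without test compound as baseline of integrated fluorescence ratio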); settings: Fluo4 calcium fluorescence, at 1 µM; stronger effect = higher value
[3] = tested on: TRPC4 (transient receptor potential cation channel C4 beta), mouse; assay: potentiation of DAMGO EC20 TRPC4 response – cell-based, second round, Fluo-4, HEK293 TRPC4beta/mu-opioid, 1 µM, confirmation (AID 2554;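 active = primary screen hit whose fluorescence ratio, in both repeats, exceeds the weak agonist control mean by 3 SD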); settings: DAMGO EC20, Fluo-4 calcium flux, at 1 µM; stronger effect = higher value
[4] = tested on: TRPC4 beta (transient receptor potential cation channel C4), mouse; assay: potentiation of DAMGO EC20 TRPC4 response – cell-based, Fluo-4, HEK293 TRPC4beta/mu-opioid, confirmation (AID 2555;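 active = primary screen hit whose calcium fluorescence ratio, in both repeats, exceeds the weak agonist control mean by 3 SD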); settings: DAMGO EC20, Fluo-4 calcium flux, at 10 µM; stronger effect = higher value
[5] = molecular target: Short transient receptor potential channel 4 (Mus musculus) (UniProt Q9QUQ5); assay: blockers of DAMGO-evoked TRPC4 calcium flux – cell-based, Fluo4, HEK293 TRPC4beta/mu-opioid, confirmation (AID 2636;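 active = calcium signal cut by more than 3 SD below the full-agonist control yet still positive, in both repeats and the earlier primary screen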); settings: at 10 µM; stronger effect = higher value
Sequence of Short transient receptor potential channel 4 (Mus musculus) (Q9QUQ5 whole entry, looked up): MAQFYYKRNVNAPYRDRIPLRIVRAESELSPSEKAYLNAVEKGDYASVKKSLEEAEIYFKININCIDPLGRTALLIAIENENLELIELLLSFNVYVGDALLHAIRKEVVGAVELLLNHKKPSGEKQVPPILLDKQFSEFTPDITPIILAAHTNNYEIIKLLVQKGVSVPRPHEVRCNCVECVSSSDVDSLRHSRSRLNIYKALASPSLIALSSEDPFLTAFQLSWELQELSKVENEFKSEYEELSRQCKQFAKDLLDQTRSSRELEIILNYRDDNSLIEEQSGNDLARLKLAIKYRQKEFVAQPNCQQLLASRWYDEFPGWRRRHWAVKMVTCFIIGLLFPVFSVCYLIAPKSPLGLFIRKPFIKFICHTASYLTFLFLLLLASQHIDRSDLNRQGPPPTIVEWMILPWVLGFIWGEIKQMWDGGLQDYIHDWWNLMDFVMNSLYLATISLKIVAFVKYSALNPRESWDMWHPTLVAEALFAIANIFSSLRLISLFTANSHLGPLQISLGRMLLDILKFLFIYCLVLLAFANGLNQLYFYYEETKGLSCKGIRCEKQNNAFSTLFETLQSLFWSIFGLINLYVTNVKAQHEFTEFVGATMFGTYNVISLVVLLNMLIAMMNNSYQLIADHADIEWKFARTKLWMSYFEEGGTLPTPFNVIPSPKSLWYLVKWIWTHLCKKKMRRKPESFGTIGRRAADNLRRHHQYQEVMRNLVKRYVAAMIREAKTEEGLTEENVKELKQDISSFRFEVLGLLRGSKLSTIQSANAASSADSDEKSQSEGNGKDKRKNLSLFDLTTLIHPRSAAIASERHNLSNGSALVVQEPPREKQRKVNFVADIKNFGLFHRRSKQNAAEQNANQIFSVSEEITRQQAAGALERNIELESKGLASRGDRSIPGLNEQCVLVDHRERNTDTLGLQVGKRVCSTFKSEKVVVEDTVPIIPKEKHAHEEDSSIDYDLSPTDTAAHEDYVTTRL

[6] = molecular target: Short transient receptor potential channel 4 (Mus musculus) (UniProt Q9QUQ5); assay: blockers of DAMGO-evoked TRPC4 calcium flux – cell-based, second round, Fluo4, HEK293 TRPC4beta/mu-opioid, 1 µM, confirmation (AID 2637;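 active = calcium signal ratio cut to more than 3 SD under the fully stimulated control mean yet still positive, in both repeats and the primary screen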); settings: at 1 µM; stronger effect = higher value
[7] = molecular target: Short transient receptor potential channel 4 (Mus musculus) (UniProt Q9QUQ5); assay: potentiation of DAMGO-evoked TRPC4 calcium signal – cell-based, HEK293 TRPC4/mu-opioid, Fluo-4 calcium, EC20 DAMGO, dose response (AID 434941;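 active = earlier screen potentiator hit that boosts the TRPC4 ion channel at some dose, with a dose response; inactive = no potentiation, no dose response, or not a prior hit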;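 also: calcium entry triggered by an EC20 dose of DAMGO at the co-expressed mu-opioid receptor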)
[8] = molecular target: Short transient receptor potential channel 4 (Mus musculus) (UniProt Q9QUQ5); assay: block of DAMGO-driven TRPC4 calcium entry – cell-based, HEK293 TRPC4/mu-opioid, Fluo-4 calcium, dose response (AID 434942;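 active = primary screen inhibitor hit that blocks the TRPC4 channel at some tested dose, yielding a dose curve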)
[9] = molecular target: Short transient receptor potential channel 6 (Mus musculus) (UniProt Q61143); assay: TRPC6 blockade by TRPC4 inhibitor hits – cell-based, HEK293, membrane potential dye, duplicate, selectivity assay for TRPC4 inhibitor project, confirmation (AID 434948;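 active = active in primary screen and both duplicates, each dropping signal beyond three positive-control SD with fluorescence still positive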); settings: HEK293 TRPC6, membrane potential dye fluorescence, at 10 µM, stimulated with maximal-effect acetylcholine; stronger effect = higher value
Sequence of Short transient receptor potential channel 6 (Mus musculus) (Q61143 whole entry, looked up): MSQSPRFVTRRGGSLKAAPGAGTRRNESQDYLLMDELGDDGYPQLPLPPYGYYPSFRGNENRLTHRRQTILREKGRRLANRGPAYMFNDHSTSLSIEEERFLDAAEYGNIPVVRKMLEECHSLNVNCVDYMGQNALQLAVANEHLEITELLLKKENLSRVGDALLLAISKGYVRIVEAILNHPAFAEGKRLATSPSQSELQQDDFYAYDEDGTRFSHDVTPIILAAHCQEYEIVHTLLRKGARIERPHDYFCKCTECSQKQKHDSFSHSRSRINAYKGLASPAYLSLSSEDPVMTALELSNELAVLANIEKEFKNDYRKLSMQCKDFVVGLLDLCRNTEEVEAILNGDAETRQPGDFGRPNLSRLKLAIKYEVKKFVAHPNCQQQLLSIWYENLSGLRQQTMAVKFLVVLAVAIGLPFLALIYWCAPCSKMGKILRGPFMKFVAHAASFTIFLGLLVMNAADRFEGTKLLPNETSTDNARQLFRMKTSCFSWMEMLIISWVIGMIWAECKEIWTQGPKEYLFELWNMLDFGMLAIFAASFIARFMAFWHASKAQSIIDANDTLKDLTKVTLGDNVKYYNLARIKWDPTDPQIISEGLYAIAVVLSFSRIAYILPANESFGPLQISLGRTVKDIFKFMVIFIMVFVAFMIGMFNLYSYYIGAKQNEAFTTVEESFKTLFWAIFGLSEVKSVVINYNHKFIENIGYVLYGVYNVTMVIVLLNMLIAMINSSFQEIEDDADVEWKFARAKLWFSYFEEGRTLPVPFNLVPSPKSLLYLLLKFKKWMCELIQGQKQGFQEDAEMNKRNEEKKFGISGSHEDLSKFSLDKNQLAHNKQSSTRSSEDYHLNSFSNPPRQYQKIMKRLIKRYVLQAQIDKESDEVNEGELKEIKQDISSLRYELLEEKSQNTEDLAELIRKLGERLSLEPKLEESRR

[10] = molecular target: Short transient receptor potential channel 6 (Mus musculus) (UniProt Q61143); assay: TRPC6 opening by TRPC4 activator hits – cell-based, HEK293, membrane potential dye, duplicate, selectivity assay for TRPC4 activator project, confirmation (AID 434950;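 active = membrane potential signal rise above negative control mean plus 3 SD in both duplicates, also active in the earlier TRPC4 screen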;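 as to activation: 0% = buffer only wells and 100% = acetylcholine maximal-effect wells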); settings: HEK293 TRPC6, membrane potential fluorescence, at 10 µM; activation: stronger effect = higher value; outcome: activation
[11] = molecular target: Short transient receptor potential channel 6 (Mus musculus) (UniProt Q61143); assay: positive modulators of mouse TRPC6 channel – HEK293 cells, membrane potential dye, duplicate, selectivity assay for TRPC4 potentiator project, confirmation (AID 434952;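 active = compound raising the membrane signal above positive-control mean plus 3 SD in both repeats, and a primary screen hit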); settings: HEK293 TRPC6, membrane potential dye fluorescence, at 10 µM, maximal acetylcholine added after compound; stronger effect = higher value
[12] = molecular target: Short transient receptor potential channel 4 (Mus musculus) (UniProt Q9QUQ5); assay: calcium flux activators in TRPC4/5HT1a cells, counter-screen for TRPC4 activator project, cell-based, second counter screen, HEK293 TRPC4/5HT1a, Fluo-4 (AID 434977); settings: Fluo-4 calcium flux, at 10 µM; stronger effect = higher value;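 as to activation: plate controls were assay buffer for no effect and maximal serotonin response for full effect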
[13] = serotonin-gated TRPC4 signal block – cell-based, second counter screen, HEK293 TRPC4/5HT1a, Fluo-4, counter-screen for TRPC4 inhibitor project, confirmation (AID 434978;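 active = primary screen active whose calcium signal fell more than 3 SD beyond the full-serotonin control mean in both duplicate plates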;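 also: serotonin given first at submaximal then at maximal dose after compound preincubation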); settings: Fluo-4 calcium flux, at 10 µM, serotonin added to trigger calcium flux; stronger effect = higher value
[14] = tested on: TRPC4 (mouse), co-expressed with 5HT1a in HEK293; assay: enhancement of serotonin-evoked TRPC4 response – cell-based, second counter screen, HEK293 TRPC4/5HT1a, Fluo-4, counter-screen for TRPC4 potentiator project, confirmation (AID 434979;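 active = signal rise over 3 SD above mean of control wells given weak agonist, in both repeats and first screen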); settings: Fluo-4 calcium flux, at 10 µM, serotonin added at its EC20 dose; stronger effect = higher value
[15] = nonspecific calcium rise without TRPC4 – cell-based, HEK293 mu-opioid receptor line, counter-screen for TRPC4 activator project, confirmation (AID 449723;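 active = hit in primary screen, with calcium signal over 5 SD above buffer well mean in both duplicates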;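 also: counter screen cells carry the mu-opioid receptor alone and lack TRPC4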); settings: HEK293 mu-opioid cells, Fluo-4 calcium fluorescence, at 10 µM; stronger effect = higher value
[16] = nonspecific potentiation of DAMGO calcium response – cell-based, HEK293 mu-opioid receptor line, counter-screen for TRPC4 allosteric potentiator project, confirmation (AID 449724;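 active = calcium signal rise more than 3 SD above the low-dose agonist control mean, in both duplicate plates and the primary screen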); settings: HEK293 mu-opioid receptor cells, Fluo-4 calcium flux, at 10 µM, compound added before EC20 DAMGO stimulus; stronger effect = higher value

Cc1ccc(NC(=O)CNCC(c2ccccc2)N(C)C)cc1F (configuration not stated)
inactive: outcome [2] | outcome [3] | outcome [4] | outcome [5] | outcome [6] | outcome [7] | outcome [8] | outcome [9] | outcome [11] | outcome [12] | outcome [13] | outcome [14] | outcome [15] | outcome [16]
active: activation [1] 95% | activation [10] 44%

COc1ccc(C(CNC(=O)CSc2ccccc2C)N(C)C)cc1 (configuration not stated)
active: activation [1] 74% | activation [2] 73% | activation [10] 55%
inactive: outcome [3] | outcome [4] | outcome [5] | outcome [6] | outcome [7] | outcome [8] | outcome [9] | outcome [11] | outcome [12] | outcome [13] | outcome [14] | outcome [15] | outcome [16]

CCOC(=O)C1(CC2CC2)CCN(Cc2cnc(-c3ccccc3C)nc2)CC1
inactive: outcome [1] | outcome [2] | outcome [3] | outcome [4] | outcome [5] | outcome [6] | outcome [7] | outcome [8] | outcome [9] | outcome [11] | outcome [12] | outcome [13] | outcome [14] | outcome [15] | outcome [16]
active: activation [10] 59.5%

COC(=O)c1cc(N2CCNCC2)nc2ccccc12
inactive: outcome [1] | outcome [2] | outcome [3] | outcome [5] | outcome [6] | outcome [7] | outcome [8] | outcome [9] | outcome [10] | outcome [11] | outcome [13] | outcome [15] | outcome [16]
active: potentiation [4] 47% | activation [12] 18.6% | potentiation [14] 13.8%

COc1ccc(C(CNC(=O)C2CCN(S(=O)(=O)c3ccc(F)cc3)CC2)N(C)C)cc1 (configuration not stated)
inactive: outcome [2] | outcome [3] | outcome [4] | outcome [5] | outcome [6] | outcome [7] | outcome [8] | outcome [9] | outcome [10] | outcome [11] | outcome [12] | outcome [13] | outcome [14] | outcome [15] | outcome [16]
active: activation [1] 149%

CN(C)C(CNc1ccc(C(F)(F)F)cn1)c1ccccc1 (configuration not stated)
active: activation [1] 135% | activation [10] 32% | activation [12] 5.53%
inactive: outcome [2] | outcome [3] | outcome [4] | outcome [5] | outcome [6] | outcome [7] | outcome [8] | outcome [9] | outcome [11] | outcome [13] | outcome [14] | outcome [15] | outcome [16]

CN(C)c1ccc(/C=C/C(=O)c2c(O)c3ccccc3oc2=O)cc1
inactive: outcome [2] | outcome [3] | outcome [4] | outcome [5] | outcome [6] | outcome [7] | outcome [8] | outcome [9] | outcome [11] | outcome [13] | outcome [14] | outcome [16]
active: activation [1] 221% | activation [10] 934% | activation [12] 113% | activation [15] 121%

COc1ccc(C(CNC(=O)Cc2ccc(-c3ccccc3)cc2)N(C)C)cc1 (configuration not stated)
active: activation [1] 192% | activation [2] 112% | activation [10] 56%
inactive: outcome [3] | outcome [4] | outcome [5] | outcome [6] | outcome [7] | outcome [8] | outcome [9] | outcome [11] | outcome [12] | outcome [13] | outcome [14] | outcome [15] | outcome [16]

COC(=O)c1ccc(C(=S)NCC2(N(C)C)CCCCC2)cc1
inactive: outcome [2] | outcome [3] | outcome [4] | outcome [5] | outcome [6] | outcome [7] | outcome [8] | outcome [9] | outcome [11] | outcome [13] | outcome [14] | outcome [16]
active: activation [1] 181% | activation [10] 41% | activation [12] 22.2% | activation [15] 14.7%

CC1CC(C)CN(CCCNS(=O)(=O)c2cc(Br)cc3c2N(C(=O)C2CC2)CC3)C1 (configuration not stated)
inactive: outcome [3] | outcome [4] | outcome [5] | outcome [6] | outcome [7] | outcome [8] | outcome [9] | outcome [11] | outcome [13] | outcome [14] | outcome [15] | outcome [16]
active: activation [1] 139% | activation [2] 114% | activation [10] 30% | activation [12] 64.6%

Cc1ccc(-c2nn(-c3cccc(F)c3)cc2CNCc2cccnc2)o1
active: activation [1] 100%
inactive: outcome [2] | outcome [3] | outcome [4] | outcome [5] | outcome [6] | outcome [7] | outcome [8] | outcome [9] | outcome [10] | outcome [11] | outcome [12] | outcome [13] | outcome [14] | outcome [15] | outcome [16]

Cc1cc2nc3s/c(=C/c4ccc(-c5ccccc5C(=O)O)o4)c(=O)n3c2cc1C
active: activation [1] 177% | activation [10] 675% | activation [12] 112% | activation [15] 136%
inactive: outcome [2] | outcome [3] | outcome [4] | outcome [5] | outcome [6] | outcome [7] | outcome [8] | outcome [9] | outcome [11] | outcome [13] | outcome [14] | outcome [16]

CCN1CCCC1CNC(=O)c1cc2c(OC)cccc2[nH]1 (configuration not stated)
inactive: outcome [2] | outcome [3] | outcome [4] | outcome [5] | outcome [6] | outcome [7] | outcome [8] | outcome [9] | outcome [11] | outcome [12] | outcome [13] | outcome [14] | outcome [15] | outcome [16]
active: activation [1] 136% | activation [10] 36.5%

COc1ccc(C(CNC(=O)/C=C/c2c(Cl)nc3ccccn23)N(C)C)cc1 (configuration not stated)
active: activation [1] 268% | activation [2] 153% | activation [10] 41% | activation [12] 7.37%
inactive: outcome [3] | outcome [4] | outcome [5] | outcome [6] | outcome [7] | outcome [8] | outcome [9] | outcome [11] | outcome [13] | outcome [14] | outcome [15] | outcome [16]

CN(C)C(CNC(=O)CCS(=O)(=O)c1ccccc1)c1ccccc1 (configuration not stated)
active: activation [1] 77% | activation [2] 75%
inactive: outcome [3] | outcome [4] | outcome [5] | outcome [6] | outcome [7] | outcome [8] | outcome [9] | outcome [10] | outcome [11] | outcome [12] | outcome [13] | outcome [14] | outcome [15] | outcome [16]

Fc1ccc(-n2cc(CNCCc3cccnc3)c(-c3ccccc3Cl)n2)cc1
inactive: outcome [2] | outcome [3] | outcome [4] | outcome [5] | outcome [6] | outcome [7] | outcome [8] | outcome [9] | outcome [11] | outcome [12] | outcome [13] | outcome [14] | outcome [15] | outcome [16]
active: activation [1] 153% | activation [10] 31%

COC(=O)NCC(c1ccc2c(c1)OCO2)N1CCN(c2ccccc2)CC1 (configuration not stated)
inactive: outcome [3] | outcome [4] | outcome [5] | outcome [6] | outcome [7] | outcome [8] | outcome [9] | outcome [11] | outcome [12] | outcome [13] | outcome [14] | outcome [15] | outcome [16]
active: activation [1] 201% | activation [2] 99% | activation [10] 33%
